Source: PubChem BioAssay
An excerpt weighted towards active compounds, which were near 3% of everything screened.
CTSL1 counter: Fasciola hepatica cathepsin L1 inhibitors, primary screen, counter-screen for PFM18AAP inhibitor project, biochemical, QFRET, fluorogenic peptide substrate. recombinant F. hepatica cathepsin L1, Z-Leu-Arg-MCA fluorescence. inhibition, % at 5.96 µM. 300,000 tested, 0.49% active;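 active = inhibition above the mean of all tested compounds plus 3 SD, set per screening campaign, cut at about 17% in these data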;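 note: 0% = plate median of test compound wells and 100% = 1 µM Z-Phe-Ala-diazomethylketone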
PAFAH1B2 inh: PAFAH1B2 enzyme inhibitors, primary screen, biochemical, fluorescence polarization, human | Platelet-activating factor acetylhydrolase IB subunit alpha2 (Homo sapiens), P68402 | recombinant PAFAH1B2, FP-rhodamine activity probe | inhibition, % at 3.39 µM | 340,000 tested, 1.2% active;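 active = inhibition above the mean of all tested compounds plus 3 SD, cut at about 24% in these data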;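 note: 0% = enzyme with DMSO and 100% = wells lacking PAFAH1B2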
PAFAH1B3 inh: PAFAH1B3 enzyme inhibitors, primary screen, biochemical, fluorescence polarization, human; Platelet-activating factor acetylhydrolase IB subunit alpha1 (Homo sapiens), Q15102; recombinant PAFAH1B3, FP-rhodamine probe; inhibition, % at 3.39 µM; 340,000 tested, 0.28% active;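 active = inhibition above the screen-wide average of all tested compounds plus 3 SD, cut at about 25% in these data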;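 note: 0% = enzyme with DMSO only and 100% = wells lacking PAFAH1B3 protein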
pPAFAH FP inh: pPAFAH enzyme inhibitors, primary screen, biochemical, fluorescence polarization, human. Platelet-activating factor acetylhydrolase (Homo sapiens), Q13093. recombinant pPAFAH, FP-rhodamine probe fluorescence polarization. inhibition, % at 3.39 µM. 330,000 tested, 1.5% active. AID 463082, 2010;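 active = inhibition above the mean inhibition across the screen plus 3 SD, cut at about 25% in these data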;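 note: inhibitors block binding of the rhodamine activity-based probe so polarization drops; 0% = enzyme with DMSO and 100% = wells lacking pPAFAH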
PP5 primary: PP5 phosphatase inhibitors, primary screen, biochemical, fluorescence. 320,000 tested, 0.18% active. AID 1987, 2009. purified PP5c, OMFP substrate fluorescence. inhibition, % at 6.7 µM;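 active = inhibition above the campaign's mean inhibition across all tested compounds plus 3 SD, cut at about 9.5% in these data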;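 note: 0% = DMSO only and 100% = 100 µM cantharidin control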
Target sequence (P53041 whole entry, looked up): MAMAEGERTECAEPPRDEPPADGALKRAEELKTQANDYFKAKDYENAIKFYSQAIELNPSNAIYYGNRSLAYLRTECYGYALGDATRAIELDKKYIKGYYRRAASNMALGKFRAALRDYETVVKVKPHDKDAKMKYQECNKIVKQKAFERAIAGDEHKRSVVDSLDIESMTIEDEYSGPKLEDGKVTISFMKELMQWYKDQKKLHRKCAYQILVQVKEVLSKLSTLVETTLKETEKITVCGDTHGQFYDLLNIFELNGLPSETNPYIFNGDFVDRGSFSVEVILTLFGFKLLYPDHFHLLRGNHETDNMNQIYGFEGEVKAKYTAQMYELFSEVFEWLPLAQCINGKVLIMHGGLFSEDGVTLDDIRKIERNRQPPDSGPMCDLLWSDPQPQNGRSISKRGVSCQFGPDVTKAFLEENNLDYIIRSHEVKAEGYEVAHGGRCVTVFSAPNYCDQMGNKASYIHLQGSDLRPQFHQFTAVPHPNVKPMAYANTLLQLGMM
PAFAH2 inh: PAFAH2 enzyme inhibitors, primary screen, biochemical, fluorescence polarization, human | Platelet-activating factor acetylhydrolase 2, cytoplasmic (Homo sapiens), Q99487 | recombinant PAFAH2, FP-rhodamine activity probe | inhibition, % at 3.39 µM | 340,000 tested, 0.99% active;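 active = inhibition above the mean over all tested compounds plus 3 SD, cut at about 30% in these data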;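 note: inhibitors block probe labeling of enzyme so polarization drops; 0% = enzyme with DMSO and 100% = wells lacking PAFAH2 protein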
* hit, by the source's call.

Screening O=C1C(C2=C(O)c3ccccc3C2=O)=Nc2ccccc21 returned CTSL1 counter 15, PAFAH1B2 inh 20, PAFAH1B3 inh 55*, pPAFAH FP inh 26*, PP5 primary 3 and PAFAH2 inh 53*.
Screening Cc1ccc(OCC(=O)Nc2ccc(N3CCCC3)cc2)cc1C returned CTSL1 counter 2, PAFAH1B2 inh 3, PAFAH1B3 inh 11, pPAFAH FP inh 30*, PP5 primary 0 and PAFAH2 inh 16.
`CCOC(=O)c1c(NC(=O)COC(=O)c2ccccc2NC)sc(C(=O)N(C)C)c1C` gave CTSL1 counter 4, PAFAH1B2 inh 4, PAFAH1B3 inh -3, pPAFAH FP inh 12, PP5 primary 3 and PAFAH2 inh -1.
Screening O=C(COC(=O)CCSc1ccccc1)Nc1cc(F)ccc1F returned CTSL1 counter -56, PAFAH1B2 inh 32*, PAFAH1B3 inh 8, pPAFAH FP inh 9, PP5 primary 0 and PAFAH2 inh -1.
COc1ccc(NS(=O)(=O)c2cccc(-c3nnc4n3CCCCC4)c2)cc1 was read as CTSL1 counter 0, PAFAH1B2 inh 0, PAFAH1B3 inh 3, pPAFAH FP inh 29*, PP5 primary 2 and PAFAH2 inh 5.
For COCc1ccc(C(=O)N2CCCC(C(=O)c3ccc(SC)cc3)C2)s1 (configuration not stated) the results were CTSL1 counter 2, PAFAH1B2 inh -2, PAFAH1B3 inh -6, pPAFAH FP inh 3, PP5 primary -3 and PAFAH2 inh -3.
`Cc1cccc(CS(=O)(=O)Cc2ccc(C(=O)NCCc3ccccc3)o2)c1` gave CTSL1 counter -1, PAFAH1B2 inh 4, PAFAH1B3 inh 8, pPAFAH FP inh 29*, PP5 primary 1 and PAFAH2 inh 6.
Screening Cc1nn(-c2ccc(F)cc2)c(Cl)c1/C=C/C(=O)OCC(=O)Nc1ccc(F)cc1F returned CTSL1 counter 0, PAFAH1B2 inh 1, PAFAH1B3 inh -3, pPAFAH FP inh -1, PP5 primary 4 and PAFAH2 inh 14.
Cc1ccc(S(=O)(=O)N2CCN(C(=O)COc3ccc(-c4nnco4)cc3)CC2)cc1 was read as CTSL1 counter -2, PAFAH1B2 inh 7, PAFAH1B3 inh -4, pPAFAH FP inh 6, PP5 primary 2 and PAFAH2 inh 1.
For CC1CCCC(NC(=O)CCC(=O)NCc2ccccc2)C1C (configuration not stated) the results were CTSL1 counter -7, PAFAH1B2 inh 8, PAFAH1B3 inh 4, pPAFAH FP inh 3, PP5 primary 1 and PAFAH2 inh 6.
For O=C(OCC(=O)N1CCc2ccccc21)c1ccncc1 the results were PAFAH1B2 inh 9, PAFAH1B3 inh 0, pPAFAH FP inh -3, PP5 primary 3 and PAFAH2 inh 0.
For COc1cc(O)c(C(=O)CC(=O)c2ccncc2)c(OC)c1 the results were PAFAH1B2 inh 9, PAFAH1B3 inh 7 and PAFAH2 inh 16.
For Cc1cc(C)cc(C(=O)OCC(=O)NCc2cccs2)c1 the results were CTSL1 counter -2, PAFAH1B2 inh -2, PAFAH1B3 inh 2, pPAFAH FP inh 5, PP5 primary 3 and PAFAH2 inh 10.
For Cc1ccc(C(=O)c2c(C)oc3c2C(=O)C(=O)c2ccccc2-3)cc1 the results were CTSL1 counter -6, PAFAH1B2 inh 4, PAFAH1B3 inh 7, pPAFAH FP inh 26*, PP5 primary 5 and PAFAH2 inh 13.
Screening CC(CCC(=O)O)(c1ccc(O)cc1)c1ccc(O)cc1 returned PAFAH1B2 inh 25*, PAFAH1B3 inh 11, pPAFAH FP inh -2, PP5 primary -1 and PAFAH2 inh 1.
For O=C(CCC(=O)c1ccc(F)cc1)OCc1nnc(-c2ccc([N+](=O)[O-])cc2)o1 the results were PAFAH1B2 inh 4, PAFAH1B3 inh -6, pPAFAH FP inh 6, PP5 primary 1 and PAFAH2 inh 1.
`O=C(NCSc1ccnc(SCNC(=O)c2ccccc2)n1)c1ccccc1` gave CTSL1 counter 19*, PAFAH1B2 inh 0, PAFAH1B3 inh 4, pPAFAH FP inh 0, PP5 primary 0 and PAFAH2 inh 0.
Screening Cc1ccccc1C(=O)OCn1nnc2ccccc2c1=O returned CTSL1 counter 3, PAFAH1B2 inh 7, PAFAH1B3 inh 3, pPAFAH FP inh 7, PP5 primary -2 and PAFAH2 inh 9.
CC(C)(C)OC(=O)NCCCCC1=CC2=CC(=O)C(C)(OC(=O)c3ccco3)C(=O)C2=CO1 (configuration not stated) was read as CTSL1 counter -2, pPAFAH FP inh 43* and PP5 primary -2.
`Cc1cc2nc(SCC(=O)N(C)C)c3c(c2cc1C)CCCC3` gave CTSL1 counter 2, PAFAH1B2 inh -5, PAFAH1B3 inh 0, pPAFAH FP inh 31*, PP5 primary 5 and PAFAH2 inh 5.
Screening CC(C)c1cc2c(c(O)c1O)[C@@]13CCCC(C)(C)C1CC2OC3=O (some centres not stated) returned CTSL1 counter 9, PAFAH1B2 inh 54*, PAFAH1B3 inh 12, pPAFAH FP inh 30*, PP5 primary 0 and PAFAH2 inh 61*.
`CC(NC(=O)c1ccccc1NS(=O)(=O)c1ccc(CCC(=O)O)cc1)c1ccccc1` (configuration not stated) gave CTSL1 counter 1, PAFAH1B2 inh 28*, PAFAH1B3 inh 6, pPAFAH FP inh 3, PP5 primary -2 and PAFAH2 inh 2.
Cc1nnc(SCc2ccc(Cl)cc2Cl)[nH]c1=O was read as CTSL1 counter 2, PAFAH1B2 inh 27*, PAFAH1B3 inh 6, pPAFAH FP inh 21, PP5 primary -1 and PAFAH2 inh 12.
CCCN(CCC)C(=O)CC(c1ccc(F)cc1)c1ccco1 (configuration not stated) was read as CTSL1 counter 57*, PAFAH1B2 inh 9, PAFAH1B3 inh 5, pPAFAH FP inh 4, PP5 primary 0 and PAFAH2 inh -5.
`CCOC(=O)NC1(NC(C)C)Oc2ccccc2O1` gave CTSL1 counter -2, PAFAH1B2 inh 2, PAFAH1B3 inh 3, pPAFAH FP inh 9, PP5 primary -1 and PAFAH2 inh -3.
O=C(CSc1ccc(S(=O)(=O)N2CCCC2)cn1)Nc1ccc([N+](=O)[O-])cc1C(F)(F)F was read as PAFAH1B2 inh 27*, PAFAH1B3 inh -5 and PAFAH2 inh -2.
